The whole screen tested about 1,200 compounds, of which about 20 (2%) were called active. Another 23% or so got no clear call; they are omitted. This excerpt belongs to a sample that is enriched for actives. A number with no mark means an inactive call. Calls follow the shape of the dose curve; as a rule, active = well fitted inhibition curve with a large enough effect; inconclusive = small, poorly fitted or top-dose-only effect; inactive = no such curve, though single readings can be large or run the other way.
What follows are compounds tested against Transcriptional regulator ERG (Homo sapiens) (UniProt P11308) (assay: qHTS for Small Molecule Inhibitors of the ERG Ets/DNA interaction: HTRF assay against cherry picks). Conditions: His-ERG Ets domain with biotin-DNA; series mostly up to 154 µM; activity change, negative = inhibition: at the top concentration.
Transcriptional regulator ERG (Homo sapiens), sequence (P11308 whole entry, looked up, the tested form may be a part): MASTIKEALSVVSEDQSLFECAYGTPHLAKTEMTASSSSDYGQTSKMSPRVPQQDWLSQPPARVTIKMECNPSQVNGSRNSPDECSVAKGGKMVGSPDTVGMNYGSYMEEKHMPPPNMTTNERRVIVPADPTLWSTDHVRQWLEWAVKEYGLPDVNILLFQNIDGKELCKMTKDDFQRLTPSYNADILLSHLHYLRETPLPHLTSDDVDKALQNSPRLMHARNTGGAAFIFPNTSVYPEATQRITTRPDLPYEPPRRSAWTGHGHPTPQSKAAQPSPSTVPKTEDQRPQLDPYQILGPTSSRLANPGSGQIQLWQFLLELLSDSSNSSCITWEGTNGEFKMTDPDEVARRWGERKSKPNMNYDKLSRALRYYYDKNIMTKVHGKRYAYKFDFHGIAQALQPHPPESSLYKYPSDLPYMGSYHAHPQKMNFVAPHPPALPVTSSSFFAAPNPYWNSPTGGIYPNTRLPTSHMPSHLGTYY
Text: The Ets family of proteins is a family of ~30 conserved transcription factors defined by the presence of an ~85 amino acid domain referred to as the Ets domain, which mediates sequence-specific DNA binding to a core DNA element GGAA/T.The Ets family member ERG has been linked to several neoplasms. […] More extensive studies of the effects of over-expression of ERG in prostate cells have recently been carried out and have shown that over-expression of ERG results in increased invasion. […] We will carry out a high throughout screen to identify inhibitors of the interaction between ERG and DNA using a fluorescence polarization (FP) assay with a His-tagged ERG Ets domain and fluorescently-labeled DNA probes to develop small molecule inhibitors of this interaction as probes to test this hypothesis and lay the groundwork for the development of targeted therapies against ERG. This is the counterscreen against the cherry picks. NIH Molecular Libraries Probe Production Network [MLPCN] NIH Chemical Genomics Center [NCGC] Grant: NS066464 PI Name: John Bushweller, University of Virgina
2 ul of protein solution (200 nM ERG domain in 300mM KCl, 50mM Tris-HCl, 1mM EDTA, 1mM DTT, pH 7.5); 20 nl Control plate and compound library plate; 2 ul of 200 nM biotin-DNA; incubate for 10 min at RT; 1 ul of anti-His antibody conjugated to the long-life fluorescent cryptate donner […] (5ng/ul) and streptavidin conjugated to the acceptor compound […] (0.2 ng/ul) mix; incubate 10 min and measure FRET (Excitation = 320 nm, Emission = 615, 665 nm).
Potency is read from the fitted curve at half-maximal effect.

| Compound | Potency | activity change, negative = inhibition [%] |
| --- | --- | --- |
| CC(=O)C1(c2ccccc2)CCN(C(=O)C2CCC(=O)N(CCc3cccc(F)c3)C2)CC1 (stereo not given) |  | -19.4 |
| C=C1C2C[C@@]3([C@@H]1O)[C@@H](C[C@@H]2O)[C@@]12C4[C@@H]3C[C@@H]1[C@@](C)(CC[C@@H]2O)CN4CC |  | -25.6 |
| Nc1ccc2nonc2c1[N+](=O)[O-] | 50.1 µM (active) |  |
| C[N+]1(C)[C@@H]2CC[C@H]1CC(OC(=O)C(CO)c1ccccc1)C2 (stereo not given in full) |  | -26.6 |
| CN1[C@@H]2CCC[C@H]1CC(=O)C2 |  | -23.7 |
